Reference: the supplement of paper PMC12494721
Counter-ions that a name gives are not always drawn.

tested on: Ruminococcus gnavus DSM 108212; test: fold change of 2-Phenylethylamine concentration vs plate DMSO controls (fold change (ratio)); higher = more amine produced, active = hit call of the paper (significant change in both replicates, either direction); conditions: incubation time: 27 h, anaerobic, 37 °C;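 for the amine columns active = adjusted P below 0.05 in both replicates with a change the same way and a mean fold change under 0.8 or over 1.25; inactive = the rest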
Procedure, shortened: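 Anaerobic mGAM cultures of four gut bacterial strains were grown at 37 °C for 27 h in 80 µL wells, starting at OD 0.1 before 1:1 dilution. Compounds were at 20 µM final (sweeteners 50 µM). Whole cultures were extracted with cold acetonitrile/methanol containing 0.1% formic acid and centrifuged. Amines were quantified by LC–triple-quadrupole MS (dynamic MRM) against external calibration curves and drift-corrected within batch. Each value is the fold change versus plate DMSO controls, averaged over 2 biological replicates.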

Fold change of 2-Phenylethylamine concentration, inactive:
CNC(=C[N+](=O)[O-])NCCSCc1ccc(CN(C)C)o1 [Ranitidine hydrochloride] (20 µM) 0.984
C/C(O)=C(\C#N)C(=O)Nc1ccc(C(F)(F)F)cc1 [Teriflunomide] (20 µM) 1.04
Cc1ccsc1/C=C/C1=NCCCN1C [Morantel tartrate] (20 µM) 0.957
CCCCOCCOCCOCc1cc2c(cc1CCC)OCO2 (20 µM) 1.06
CC(C)C(=O)Nc1ccc([N+](=O)[O-])c(C(F)(F)F)c1 [Flutamide] (20 µM) 1.02
N=c1nc(N2CCCCC2)cc(N)n1O [Minoxidil] (20 µM) 1.05
C[C@]12CCC3=C4CCC(=O)C=C4CC[C@H]3[C@@H]1CC[C@@]2(O)CC#N [Dienogest] (20 µM) 1.02
CN(Cc1cnc2nc(N)nc(N)c2n1)c1ccc(C(=O)N[C@@H](CCC(=O)O)C(=O)O)cc1 [Amethopterin] (20 µM) 0.832
NC(=O)C1CO1 (configuration not stated) [Glycidamide] (20 µM) 0.973
O=C1[C@H]2CCCC[C@H]2C(=O)N1CCCCN1CCN(c2nsc3ccccc23)CC1 [Perospirone hydrochloride] (20 µM) 0.819
C=C1[C@H](CO)[C@@H](O)C[C@@H]1n1cnc2c(=O)[nH]c(N)nc21 [Entecavir] (20 µM) 0.98
O=c1n(CCCN2CCN(c3cccc(Cl)c3)CC2)nc2ccccn12 [Trazodone hydrochloride] (20 µM) 0.799
